HT1080-NT tox = kills 2HG-producing HT-1080-NT fibrosarcoma cells. HT-1080-NT fibrosarcoma viability, CellTiter-Glo ATP luminescence, 48 h. Potency, µM (series often up to 46.1 µM), for inactives: top-dose activity, negative = less viability, hits mostly cytotoxic. actives 1.6% (n = 360,000). AID 686970;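 also: NT is the 2HG producing partner of a matched IDH1 knockdown line; potency is read from the fitted curve at half-maximal effect; 0% = DMSO-treated cells and -100% = media-only wells without cells; nearly all actives have a fitted effect of over 55% in size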
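750 cells/well, RPMI + 5% FBS; 2 h settle, compound pin-transfer, 48 h at 37 degrees C. CellTiter-Glo 10 min RT, luminescence. Normalized to DMSO and media-only wells.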
HT1080 IDH1KD tx = kills HT-1080 cells with IDH1 knockdown; Potency, µM (doses to about 46.1 µM), for inactives: at the top dose activity, negative = toxicity, actives largely listed as cytotoxic; actives 2% (n = 360,000); AID 686971; HT-1080 IDH1 knockdown viability, ATP luminescence, 48 h;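 also: potency is read from the fitted curve at half-maximal effect; 0% = DMSO wells and -100% = cell-free medium wells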
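Luminescent ATP read-out (CellTiter-Glo, 10 min at room temperature) after 48 h compound exposure at 37 °C gave viability of IDH1-knockdown HT-1080 cells. Activity was normalised to DMSO and cell-free wells, then fitted as concentration-response curves.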
IL1B secr inh = inflammasome signaling inhibition, IL-1 beta readout; THP-1 LPS/ATP IL-1B secretion, AlphaLISA, 16 h; stronger effect = lower value; activity change, % at 57.5 µM; actives 4.7% (n = 360,000); in the data active = activity change below about -50%; inconclusive = mostly about -30% to -49%
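Secreted IL-1B measured by AlphaLISA bead assay after 16 h compound exposure of THP-1 cells; compounds (final up to 57.5 uM) added 1 h before LPS (250 ng/mL) and ATP (1.25 mM) stimulation; lower signal means less secretion.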
DT40 TDP1 CPT = DT40-hTDP1 cell growth loss with CPT. chicken DT40 Tdp1-/-;hTDP1 cells + 20 nM CPT, ATP luminescence, 48 h. Potency, µM (highest dose often 46.2 µM), without a hit: at the top dose activity change, negative = growth inhibition, actives largely listed as inhibitors. actives 12% (n = 420,000). AID 686979; also: potency is read from the fitted curve at half-maximal effect; nearly all actives have a fitted effect of over 55% in size
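Chicken DT40 Tdp1-/- cells complemented with human TDP1, 400 cells/well, exposed to compounds plus 20 nM camptothecin for at least 48 h at 37 C; viability read as ATP content by CellTiter-Glo luminescence.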
TDP1 cell noCPT = qHTS for Inhibitors of human tyrosyl-DNA phosphodiesterase 1 (TDP1): qHTS in cells in absence of CPT. DT40 Tdp1-/- hTDP1 cells, no CPT, ATP luminescence, 48 h. actives 15% (n = 420,000). Potency, µM (top dose mostly 46.2 µM), for inactives: top-dose activity change, negative = growth inhibition, actives largely listed as inhibitors. AID 686978, 2013; also: potency is read from the fitted curve at half-maximal effect; nearly all actives have a fitted effect of over 55% in size
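Readout: luminescence from CellTiter-Glo after 30 min in the dark at RT. Cells: DT40 Tdp1-/- with stable hTDP1, 400/well. Exposure: compounds alone, ≥48 hr, 37 °C.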
An asterisk follows results filed as active; i = inactive; ? = inconclusive; . = no result given; [ ] = dose if it differs, or a comment. Compounds with a hit are over-represented: about 19% of the library has one in this group of screens. Unless noted, calls follow the shape of the dose curve; as a rule, active = well fitted curve in the direction sought with a large enough effect; inconclusive = small, poorly fitted or top-dose-only effect, or another doubt; inactive = no such curve, though single readings can be large; an effect the other way counts as inactive or inconclusive. Unless noted, % is scaled to controls: 0 for no effect and ±100 for the full control effect.

SMILES	HT1080-NT tox	HT1080 IDH1KD tx	IL1B secr inh	DT40 TDP1 CPT	TDP1 cell noCPT
CCCCC(CC)COS(=O)(=O)O (centres undefined)	.	.	.	6.0%	-15.9%
C=CC[C@H](CC(=O)NCCO)C(=O)N[C@H](COC(=O)[C@@H](CC=C)Cc1ccc(F)cc1)C(C)(C)C	-4.2%	0.4%	-10.1	?	18.4µM*
O=C(N/N=C/c1cc(Cl)ccc1O)c1ccncc1	6.51µM*	4.11µM*	217.4	5.8µM*	3.26µM*
COc1ccccc1C(=O)Nc1ccc(-c2cc(C(F)(F)F)nn2-c2ccccc2)cc1	.	.	.	4.11µM*	5.17µM*
CCOc1ccc(CNC(=O)c2ccc3c(c2)nc2n3CCC(C)C2)cc1OC (centres undefined)	.	.	.	2.2%	-4.4%
CCOC(=O)C1CCN(C(=O)c2cc(S(=O)(=O)N3CCc4ccccc43)ccc2OC)CC1	3.2%	-1.1%	-8.8	?	?
C[C@@H]1CN([C@H](C)CO)C(=O)c2cccc(NS(=O)(=O)c3cccs3)c2O[C@H]1CN(C)Cc1ccccc1	-0.2%	8.4%	35.5	11.6µM*	11.6µM*
CSc1ccc(Cl)c(C(=O)NNC(=O)c2csc(N3CCOCC3)n2)c1	-0.2%	10.0%	-12.7	-1.1%	-21.9%
Cc1ccc(NC(=O)c2cnc(SCC(=O)c3ccccc3)n(C)c2=O)cc1	9.1%	3.4%	7.8	-35.6%	16.4µM*
CCOc1ccc(CN(CC)C(=O)c2ccc3c(c2)[nH]c(=O)c(=O)n3CC)cc1OC	-0.8%	-20.0%	40.6	-3.7%	?
NS(=O)(=O)c1ccc(NC(CNS(=O)(=O)c2ccccc2)c2ccccc2)cc1 (centres undefined)	3.1%	0.8%	-2.7	-29.1%	-7.8%
O=c1[nH]c2cc3c(cc2cc1CN(Cc1ccccc1)Cc1nnnn1Cc1ccco1)OCCO3	13.4%	?	-59.2*	?	?
COc1ccc(-c2onc(C)c2C)cc1S(=O)(=O)Nc1cccc(C#N)c1	.	.	.	23.1µM*	20.6µM*
CCCN(CCC)CC(O)CN1C(=O)NC(C)(C)C1=O (centres undefined)	11.4%	10.5%	-6.6	-2.7%	-11.1%
COc1ccc(C(=O)Nc2ccc(OCc3cc(=O)n4ccccc4n3)cc2)cc1	.	.	.	1.9%	-24.8%
O=C(Nc1cccc2c1CCCC2)c1cc(C2CCCCN2C(=O)OCCF)on1 (centres undefined)	-26.4%	-22.0%	8.4	9.2µM*	9.2µM*
COC(=O)C(C)Oc1ccc(-c2nccc(-c3ccccn3)n2)cc1 (centres undefined)	?	?	22.9	2.1%	-13.2%
CC(=O)N1c2ccccc2C(=O)C1N1CCN(c2ccc(F)cc2)CC1 (centres undefined)	.	.	.	?	14.6µM*
CC(C)C(NC(=O)C(NC(=O)C1OC2OC(C)(C)OC2C2OC(C)(C)OC12)C(C)C)C(=O)O (centres undefined)	18.5%	16.5%	-0.5	28.2%	-4.2%
Cc1ccc(NC(=O)c2ccc3nsnc3c2)c(C)c1	-4.1%	8.0%	-5.0	?	?
O=C(CNS(=O)(=O)Cc1ccccc1)NNc1ccccc1	?	4.11µM*	5.7	-16.1%	?
CC(OC(=O)c1ccc(Cl)c(S(N)(=O)=O)c1)C(=O)NCc1ccc2c(c1)OCO2 (centres undefined)	-6.2%	-4.1%	9.0	14.7%	-14.5%
CCOC(=O)c1c(NC(=O)CN2CCN(C(=O)c3ccco3)CC2)sc(C)c1C	3.6%	2.9%	0.0	?	14.6µM*
Cc1ccccc1OCC(=O)Nc1ccc2c(c1)C(=O)N(CCC(=O)O)C2=O	0.0%	13.3%	9.6	?	1.7%
CN(Cc1ccccc1OCCO)CC1CCCN(CCc2ccc(Cl)cc2)C1 (centres undefined)	?	?	-61.4*	?	?
CCOC(=O)C1=CCN(S(=O)(=O)c2cccc(Cl)c2)C1c1cccc(C)c1 (centres undefined)	-23.7%	-0.6%	-20.4	?	18.4µM*
Cc1ccc(NC(=O)c2ccc(C(=O)c3ccccc3)cc2)nc1	?	?	-13.8	18.4µM*	?
CCOC(=O)c1c(C)oc2nc(C)nc(N3CCN(c4ccccc4)CC3)c12	.	.	.	9.2µM*	14.6µM*

Assay outcomes deposited in PubChem BioAssay by National Center for Advancing Translational Sciences (NCATS).
